Hit rate of the full screen: of about 16,000 compounds, about 5,700 (36%) were called active. About 24% were inconclusive and are not listed. This is one part of the list. Unmarked numbers belong to inactive results. Calls come from the whole dose curve; as a rule, active = well fitted curve in the direction sought with a large enough effect; inconclusive = small, poorly fitted or top-dose-only effect, or effect the other way; inactive = no such curve, though single readings can be large or run the other way.
Target: Cytochrome P450 1A2 (Homo sapiens) (UniProt P05177)
Assay: Cytochrome panel assay with activity outcomes
Conditions: recombinant CYP, pro-luciferin dealkylation, luminescence, p450-cyp1a2; series mostly up to 57.1 µM; activity, negative = inhibition: at the top concentration
% is set by controls: 0 for no effect and ±100 for the full control effect.

Cytochrome P450 1A2 (Homo sapiens), sequence (P05177 whole entry, looked up): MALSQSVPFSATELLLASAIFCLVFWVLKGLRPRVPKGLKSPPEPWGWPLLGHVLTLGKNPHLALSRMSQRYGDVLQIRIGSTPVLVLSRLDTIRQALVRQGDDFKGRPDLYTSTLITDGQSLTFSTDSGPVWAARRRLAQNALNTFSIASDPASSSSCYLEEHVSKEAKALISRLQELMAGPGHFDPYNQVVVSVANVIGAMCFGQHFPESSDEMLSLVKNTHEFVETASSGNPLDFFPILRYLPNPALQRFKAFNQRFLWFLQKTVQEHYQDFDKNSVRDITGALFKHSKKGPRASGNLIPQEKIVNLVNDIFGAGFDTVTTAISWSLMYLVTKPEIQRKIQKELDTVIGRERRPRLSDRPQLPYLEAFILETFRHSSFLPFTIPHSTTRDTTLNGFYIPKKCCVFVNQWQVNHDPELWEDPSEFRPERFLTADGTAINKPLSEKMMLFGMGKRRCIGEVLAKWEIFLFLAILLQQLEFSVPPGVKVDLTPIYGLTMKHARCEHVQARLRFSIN

**Q.** How did the “activity, negative = inhibition” value turn out when `CC1(C)O[C@H]2C[C@@H]3[C@H]4CCC5=CC(=O)CC[C@@]5(C)[C@]4(F)[C@@H](O)C[C@@]3(C)[C@@]2(C(=O)CCl)O1` was run?
**A.** The value was -15.1% [at 25.6 µM].

**Q.** How did the AC50 turn out when `Cc1ccccc1NC(=S)NN1CCN(C)CC1` was run?
**A.** Its AC50 is “inactive”.

**Q.** Which AC50 does the source give for `CCOC(=O)/C(=C/Nc1ccccc1)[N+](=O)[O-]` here?
**A.** Its AC50 is 2.82 µM (active).

**Q.** For `CC(CCC(=O)O)(c1cc(Br)c(O)c(Br)c1)c1cc(Br)c(O)c(Br)c1`, which activity, negative = inhibition is on record?
**A.** The activity, negative = inhibition was -17.9% [at 2.29 µM].

**Q.** Which AC50 does the source give for `O=C(OCc1cccc(F)c1)c1ccc2c(c1)-c1ccccc1C2=O` here?
**A.** The AC50 was 3.55 µM (active).

**Q.** How did the “activity, negative = inhibition” value turn out when `O=C(CC(c1ccccc1)c1ccccc1)NCC1CCCO1` (stereo not given) was run?
**A.** The value was 0.353%.

**Q.** For `CCCCSCc1nc2nc(Cl)c(Cl)nc2[nH]1`, which AC50 is on record?
**A.** The AC50 was 3.16 µM (active).

**Q.** `N#CCSc1ncnc2c1cnn2CCO` was tested. Which AC50 did it give?
**A.** Its AC50 is 15.8 µM (active).

**Q.** How did the AC50 turn out when `c1nc(NC2CCNCC2)c2cc(-c3ccoc3)ccc2n1` was run?
**A.** Its AC50 is 25.1 µM (active).

**Q.** `Cc1ccc(C2CC2C(=O)NN)cc1` (stereo not given) was tested. Which AC50 did it give?
**A.** Its AC50 is 0.316 µM (active).

**Q.** `Cc1ccccc1C(=O)c1c[nH]c(C(=O)NCC2CCCO2)c1` (stereo not given) was tested. Which AC50 did it give?
**A.** Its AC50 is 25.1 µM (active).

**Q.** With `COc1ccc(C(=O)N2CCC3(CC2)CCN(C(c2ccccc2)c2ccccc2)CC3)cc1` as the molecule, how does the “activity, negative = inhibition” value read?
**A.** Its value is -14.1%.

**Q.** How did the AC50 turn out when `Cc1cnc(CNc2ncnc3ccc(-c4ccc(N(C)C)cc4)cc23)cn1` was run?
**A.** The AC50 was 1 µM (active).

**Q.** `c1cc(NNc2cccc(-c3nn[nH]n3)c2)cc(-c2nn[nH]n2)c1` was tested. Which activity, negative = inhibition did it give?
**A.** Its activity, negative = inhibition is -15.5% [at 2.29 µM].

**Q.** How did the AC50 turn out when `COCCn1c(=O)c(-c2ccc(F)c(F)c2)nc2cncnc21` was run?
**A.** The AC50 was 0.251 µM (active).

**Q.** How did the AC50 turn out when `CC(NC(=O)CCSc1nc(-c2ccco2)cc(C(F)(F)F)n1)c1ccccc1` (stereo not given) was run?
**A.** Its AC50 is 12.6 µM (active).

**Q.** Which “activity, negative = inhibition” value does the source give for `OC[C@H]1NC[C@@H](O)[C@@H](O)[C@H]1O` here?
**A.** Its value is -6.82%.

**Q.** How did the AC50 turn out when `CCOC(=O)[C@@H](O)Cc1cnc2ccccc2n1` was run?
**A.** Its AC50 is 3.16 µM (active).

**Q.** Which “activity, negative = inhibition” value does the source give for `Cc1ccc(C(=O)c2ccc(CC(=O)O)n2C)cc1` here?
**A.** The value was -8.27% [at 25.6 µM].

**Q.** For `O=C(Nc1cccn(Cc2ccc(F)cc2)c1=O)NC1CCCCC1`, which AC50 is on record?
**A.** Its AC50 is 22.4 µM (active).

**Q.** For `Cc1[nH]c2ccccc2c1-c1cc(-c2cc(-c3c(C)[nH]c4ccccc34)nc(N)n2)nc(N)n1`, which AC50 is on record?
**A.** Its AC50 is 0.398 µM (active).

**Q.** How did the AC50 turn out when `Cc1cc(C2C(C#N)=C(N)Oc3n[nH]c(C)c32)c(C)s1` (stereo not given) was run?
**A.** The AC50 was 15.8 µM (active).

**Q.** With `COC(=O)C/C=C\[C@@H](C)[C@@H](/C=N\O[C@@H]1O[C@H](COC(C)=O)[C@H](OC(C)=O)[C@H](OC(C)=O)[C@H]1OC(C)=O)OC` as the molecule, how does the activity, negative = inhibition read?
**A.** Its activity, negative = inhibition is 8.95% [at 11.4 µM].

**Q.** How did the AC50 turn out when `NC(=O)/C(=N\OC(=O)c1ccco1)c1nc(-c2ccc(Br)cc2)cs1` was run?
**A.** The AC50 was 0.447 µM (active).

**Q.** With `CC[N+](CC)(CC(=O)Nc1c(C)cccc1C)Cc1ccccc1` as the molecule, how does the activity, negative = inhibition read?
**A.** Its activity, negative = inhibition is -6.75% [at 25.6 µM].

**Q.** For `COc1ccc(CCNC(=O)c2ccc3c(=O)n(Cc4ccco4)c(=S)[nH]c3c2)cc1OC`, which AC50 is on record?
**A.** The AC50 was 25.1 µM (active).

**Q.** How did the activity, negative = inhibition turn out when `CC(=O)OC[C@@H]1O[C@@H](O/N=C2/C[C@@H](O)[C@@H](O)[C@@H]3[C@@H]4C(=O)N(C(C)(C)C)C(=O)[C@H]4CC[C@H]23)[C@H](OC(C)=O)[C@H](OC(C)=O)[C@@H]1OC(C)=O` was run?
**A.** Its activity, negative = inhibition is -2.28% [at 11.4 µM].

**Q.** `NC(N)=[N+]1CCc2ccccc2C1` was tested. Which “activity, negative = inhibition” value did it give?
**A.** The value was -11.2%.

**Q.** Which “activity, negative = inhibition” value does the source give for `COc1ccc(-n2c(SC)nc(O)c(Cc3ccccc3)c2=O)cc1` here?
**A.** The value was -1.57%.

**Q.** For `Cc1cccc(Oc2ncnc3onc(C)c23)c1C`, which AC50 is on record?
**A.** Its AC50 is 17.8 µM (active).

**Q.** `O=c1c(-c2ccc(F)cc2)nc2cnc(N3CCNCC3)nc2n1Cc1cccs1` was tested. Which AC50 did it give?
**A.** The AC50 was 10 µM (active).

**Q.** For `Cc1c(Cl)c([N+](=O)[O-])nn1Cc1ccc(C(=O)N/N=C\c2cccc(Br)c2)o1`, which AC50 is on record?
**A.** The AC50 was 3.16 µM (active).

**Q.** How did the AC50 turn out when `Cc1nc2cnc(Oc3cccc(Cl)c3)nc2n(CCC#N)c1=O` was run?
**A.** The AC50 was 15.8 µM (active).

**Q.** `C/C(=N\OC(=O)NC1CCCCC1)c1sc(-c2ccccc2)nc1C` was tested. Which AC50 did it give?
**A.** Its AC50 is 7.08 µM (active).

**Q.** `CC(=O)Nc1ccc(NC(=O)C/C(C)=N/NC(=O)C(=O)N2CCCC2)cc1` was tested. Which “activity, negative = inhibition” value did it give?
**A.** The value was 1.33%.

**Q.** For `CC(C)NC[C@@H](O)c1ccc(O)c2ncccc12`, which activity, negative = inhibition is on record?
**A.** The activity, negative = inhibition was -12.1% [at 2.29 µM].

**Q.** Which AC50 does the source give for `CCCCCCN1Cc2ccccc2C1` here?
**A.** Its AC50 is 12.6 µM (active).

**Q.** For `COc1ncnc(NS(=O)(=O)c2ccc(N)cc2)c1OC`, which “activity, negative = inhibition” value is on record?
**A.** The value was -8.77% [at 25.6 µM].

**Q.** With `CCC(=O)Nc1ncnc2ncn(C(=O)CC)c12` as the molecule, how does the activity, negative = inhibition read?
**A.** Its activity, negative = inhibition is -5.19% [at 11.4 µM].

**Q.** How did the AC50 turn out when `O=S(=O)(Nc1ccc(Cc2ccncc2)cc1)c1ccc(Br)cc1` was run?
**A.** The AC50 was 0.0447 µM (active).

**Q.** How did the activity, negative = inhibition turn out when `CC(C)[C@H](NC(=O)OC(C)(C)C)[C@@H](O)CC(=O)C(C)(C)C` was run?
**A.** The activity, negative = inhibition was 0.674% [at 11.4 µM].

**Q.** For `CC(=O)O[C@]1(C(C)=O)CC[C@@H]2[C@@H]3C=C(C)C4=CC(=O)CC[C@@]4(C)[C@H]3CC[C@]21C`, which “activity, negative = inhibition” value is on record?
**A.** Its value is -7.95% [at 25.6 µM].

**Q.** `C=C[C@@]1(C)CC(=O)[C@@]2(O)[C@@]3(C)[C@H](O)CCC(C)(C)[C@@H]3[C@H](O)[C@H](OC(C)=O)[C@]2(C)O1` was tested. Which “activity, negative = inhibition” value did it give?
**A.** The value was -2.51%.

**Q.** Which “activity, negative = inhibition” value does the source give for `Cc1ccccc1C(C(=O)NC1CCCC1)N(C(=O)Cc1cccs1)c1ccc2c(c1)OCCO2` (stereo not given) here?
**A.** The value was -11%.

**Q.** Which AC50 does the source give for `FC(F)(F)c1ccccc1-c1ccc2ncnc(NCc3cccnc3)c2c1` here?
**A.** Its AC50 is 1 µM (active).

Source: PubChem BioAssay AID1851 (National Center for Advancing Translational Sciences (NCATS), 2009)
